Assay results: PMC11006913
Changes are numbered by the printed parent chain.

Tests used:
Assay in all cases: PBM; 200 nM protein, PBS
Conditions in all cases: dsDNA, one strand shown
PAX4 [1] = biological target: T1, PAX4 (Homo sapiens, UniProt O43316 9-242, R200K)
T1 sequence: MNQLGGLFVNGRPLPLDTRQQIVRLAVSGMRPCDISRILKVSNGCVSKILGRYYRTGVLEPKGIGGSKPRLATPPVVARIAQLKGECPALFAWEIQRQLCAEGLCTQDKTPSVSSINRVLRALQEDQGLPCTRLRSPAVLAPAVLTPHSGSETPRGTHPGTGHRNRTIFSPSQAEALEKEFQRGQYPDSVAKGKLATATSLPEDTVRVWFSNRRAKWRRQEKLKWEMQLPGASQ

PAX4 [2] = biological target: T2, PAX4 (Homo sapiens, UniProt O43316 9-242)
T2 sequence: T1 sequence with K192R

PAX4 [3] = biological target: T3, PAX4 (Homo sapiens, UniProt O43316 9-242, R200Q)
T3 sequence: T1 sequence with K192Q

PAX4 [4] = biological target: T4, PAX4 (Homo sapiens, UniProt O43316 9-242, F177V)
T4 sequence: T1 sequence with F169V, K192R

PAX4 [5] = biological target: T5, PAX4 (Homo sapiens, UniProt O43316 9-242, F177Y)
T5 sequence: T1 sequence with F169Y, K192R

PROP1 [6] = biological target: PROP1 (Homo sapiens, UniProt O75360 56-141)
PROP1 [7] = biological target: PROP1 (Homo sapiens, UniProt O75360 56-141, R99H)
PROP1 [8] = biological target: PROP1 (Homo sapiens, UniProt O75360 56-141, F88S)
PAX4 [9] = biological target: T6, PAX4 (Homo sapiens, UniProt O43316 9-242, R227W)
T6 sequence: T1 sequence with K192R, R219W

Sequence of PROP1 (Homo sapiens, UniProt O75360 56-141, F88S) (O75360 56-141 F88S): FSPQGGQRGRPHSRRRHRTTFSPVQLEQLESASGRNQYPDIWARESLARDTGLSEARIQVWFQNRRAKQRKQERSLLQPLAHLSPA
Sequence of PROP1 (Homo sapiens, UniProt O75360 56-141) (O75360 56-141): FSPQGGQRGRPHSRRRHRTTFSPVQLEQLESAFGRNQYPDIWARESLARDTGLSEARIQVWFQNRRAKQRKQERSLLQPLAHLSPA
Sequence of PROP1 (Homo sapiens, UniProt O75360 56-141, R99H) (O75360 56-141 R99H): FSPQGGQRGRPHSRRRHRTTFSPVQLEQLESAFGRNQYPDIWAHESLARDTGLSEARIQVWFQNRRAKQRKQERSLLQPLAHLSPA

Sequence	binding signal (PAX4 [1])	binding signal (PAX4 [2])	binding signal (PAX4 [3])	binding signal (PAX4 [4])	binding signal (PAX4 [5])	binding signal (PROP1 [6])	binding signal (PROP1 [7])	binding signal (PROP1 [8])	binding signal (PAX4 [9])
CCGTCCGA	9.27 upbm affinity estimate (log intensity, higher = more binding, comparable within an allelic series)	9.39 upbm affinity estimate (log intensity, higher = more binding, comparable within an allelic series)	9.28 upbm affinity estimate (log intensity, higher = more binding, comparable within an allelic series)	9.26 upbm affinity estimate (log intensity, higher = more binding, comparable within an allelic series)	9.27 upbm affinity estimate (log intensity, higher = more binding, comparable within an allelic series)	6.64 upbm affinity estimate (log intensity, higher = more binding, comparable within an allelic series)	6.59 upbm affinity estimate (log intensity, higher = more binding, comparable within an allelic series)	6.67 upbm affinity estimate (log intensity, higher = more binding, comparable within an allelic series)	9.25 upbm affinity estimate (log intensity, higher = more binding, comparable within an allelic series)
GGAGGCAC	9.34 upbm affinity estimate (log intensity, higher = more binding, comparable within an allelic series)	9.31 upbm affinity estimate (log intensity, higher = more binding, comparable within an allelic series)	9.57 upbm affinity estimate (log intensity, higher = more binding, comparable within an allelic series)	9.46 upbm affinity estimate (log intensity, higher = more binding, comparable within an allelic series)	9.46 upbm affinity estimate (log intensity, higher = more binding, comparable within an allelic series)				9.48 upbm affinity estimate (log intensity, higher = more binding, comparable within an allelic series)
AGGCCGCC	9.08 upbm affinity estimate (log intensity, higher = more binding, comparable within an allelic series)	9.11 upbm affinity estimate (log intensity, higher = more binding, comparable within an allelic series)	9.15 upbm affinity estimate (log intensity, higher = more binding, comparable within an allelic series)	9.15 upbm affinity estimate (log intensity, higher = more binding, comparable within an allelic series)	9.1 upbm affinity estimate (log intensity, higher = more binding, comparable within an allelic series)				9.22 upbm affinity estimate (log intensity, higher = more binding, comparable within an allelic series)
AGCGCTGC	9.36 upbm affinity estimate (log intensity, higher = more binding, comparable within an allelic series)	9.27 upbm affinity estimate (log intensity, higher = more binding, comparable within an allelic series)	9.34 upbm affinity estimate (log intensity, higher = more binding, comparable within an allelic series)	9.36 upbm affinity estimate (log intensity, higher = more binding, comparable within an allelic series)	9.24 upbm affinity estimate (log intensity, higher = more binding, comparable within an allelic series)				9.35 upbm affinity estimate (log intensity, higher = more binding, comparable within an allelic series)
ACTAATTC	11.6 upbm affinity estimate (log intensity, higher = more binding, comparable within an allelic series)	12.1 upbm affinity estimate (log intensity, higher = more binding, comparable within an allelic series)	11.8 upbm affinity estimate (log intensity, higher = more binding, comparable within an allelic series)	10.4 upbm affinity estimate (log intensity, higher = more binding, comparable within an allelic series)	10.9 upbm affinity estimate (log intensity, higher = more binding, comparable within an allelic series)				10.9 upbm affinity estimate (log intensity, higher = more binding, comparable within an allelic series)
AGCGCCGC	9.3 upbm affinity estimate (log intensity, higher = more binding, comparable within an allelic series)	9.34 upbm affinity estimate (log intensity, higher = more binding, comparable within an allelic series)	9.35 upbm affinity estimate (log intensity, higher = more binding, comparable within an allelic series)	9.22 upbm affinity estimate (log intensity, higher = more binding, comparable within an allelic series)	9.31 upbm affinity estimate (log intensity, higher = more binding, comparable within an allelic series)				9.31 upbm affinity estimate (log intensity, higher = more binding, comparable within an allelic series)
ATTAGCTA	11.4 upbm affinity estimate (log intensity, higher = more binding, comparable within an allelic series)	11.7 upbm affinity estimate (log intensity, higher = more binding, comparable within an allelic series)	11.4 upbm affinity estimate (log intensity, higher = more binding, comparable within an allelic series)	10.2 upbm affinity estimate (log intensity, higher = more binding, comparable within an allelic series)	10.6 upbm affinity estimate (log intensity, higher = more binding, comparable within an allelic series)				10.6 upbm affinity estimate (log intensity, higher = more binding, comparable within an allelic series)
CGAATTAA	12 upbm affinity estimate (log intensity, higher = more binding, comparable within an allelic series)	12.6 upbm affinity estimate (log intensity, higher = more binding, comparable within an allelic series)	11.9 upbm affinity estimate (log intensity, higher = more binding, comparable within an allelic series)	10.6 upbm affinity estimate (log intensity, higher = more binding, comparable within an allelic series)	11.2 upbm affinity estimate (log intensity, higher = more binding, comparable within an allelic series)				11.1 upbm affinity estimate (log intensity, higher = more binding, comparable within an allelic series)
GCGAGGCC	9.39 upbm affinity estimate (log intensity, higher = more binding, comparable within an allelic series)	9.4 upbm affinity estimate (log intensity, higher = more binding, comparable within an allelic series)	9.36 upbm affinity estimate (log intensity, higher = more binding, comparable within an allelic series)	9.18 upbm affinity estimate (log intensity, higher = more binding, comparable within an allelic series)	9.2 upbm affinity estimate (log intensity, higher = more binding, comparable within an allelic series)				9.27 upbm affinity estimate (log intensity, higher = more binding, comparable within an allelic series)
CCGGGCTC	9.24 upbm affinity estimate (log intensity, higher = more binding, comparable within an allelic series)	9.31 upbm affinity estimate (log intensity, higher = more binding, comparable within an allelic series)	9.36 upbm affinity estimate (log intensity, higher = more binding, comparable within an allelic series)	9.17 upbm affinity estimate (log intensity, higher = more binding, comparable within an allelic series)	9.16 upbm affinity estimate (log intensity, higher = more binding, comparable within an allelic series)				9.23 upbm affinity estimate (log intensity, higher = more binding, comparable within an allelic series)
GGCGCGAC	9.13 upbm affinity estimate (log intensity, higher = more binding, comparable within an allelic series)	9.13 upbm affinity estimate (log intensity, higher = more binding, comparable within an allelic series)	9.1 upbm affinity estimate (log intensity, higher = more binding, comparable within an allelic series)	9.14 upbm affinity estimate (log intensity, higher = more binding, comparable within an allelic series)	9.06 upbm affinity estimate (log intensity, higher = more binding, comparable within an allelic series)				9.21 upbm affinity estimate (log intensity, higher = more binding, comparable within an allelic series)
